Records with an inconclusive call do not appear. Values without a mark were called inactive. Activity calls are given as the source filed them. Calls come from the whole dose curve; as a rule, active = well fitted inhibition curve with a large enough effect; inconclusive = small, poorly fitted or top-dose-only effect; inactive = no such curve, though single readings can be large or run the other way.

Results on 7 molecules are retold here after PubChem BioAssay (NCATS).
% is set by controls: 0 for no effect and ±100 for the full control effect.

This experiment concerns Zika virus NS2B-NS3 protease (linked construct). The experiment can be described thus: Primary screen NINDS Rhodamine qHTS for Zika virus inhibitors (AID 1347160). Note: nearly all actives have a fitted effect of over 55% in size. The conditions noted are these: purified NS2B-NS3 protease, Rhodamine110 substrate fluorescence; series mostly up to 33.1 µM; activity change, negative = inhibition: at the top concentration. In outline: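 Aprotinin served as in-plate control. Conditions: 25 nM linked NS2B-NS3, pH 8.0 Tris buffer, titrated compounds, 15 min preincubation and 15 min reaction with 1.5 microM Rhod110 substrate at room temperature.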
Background: In qHTS, concentration-response curves come from the screen itself.
For `COc1cc(O)cc(O[C@@H]2O[C@H](CO)[C@@H](O[C@@H]3OC[C@](O)(CO)[C@H]3O)[C@H](O)[C@H]2O)c1OC`, the “activity change, negative = inhibition” value is -1.48%.
On to `CC(C)=CC1C[C@](C)(O)[C@@H]2[C@H]3CCC4[C@@]5(C)CC[C@H](O[C@@H]6OC[C@H](O)[C@H](O[C@@H]7O[C@H](CO[C@@H]8O[C@H](CO)[C@@H](O)[C@H](O)[C@H]8O)[C@@H](O)[C@H](O)[C@H]7O)[C@H]6O[C@@H]6O[C@@H](C)[C@H](O)[C@@H](O)[C@H]6O)C(C)(C)[C@@H]5CC[C@@]4(C)[C@@]34CO[C@@]2(C4)O1` (some centres not stated), for which the “activity change, negative = inhibition” value is 17.5% [at 15.1 µM].
For `COc1cc2c(cc1O)CC(O)(CO)C(CO)C2c1ccc(OC2OC(CO)C(O)C(O)C2O)c(OC)c1` (configuration not stated), the “activity change, negative = inhibition” value was -4.9%.
`CC1(C)CC[C@]2(C(=O)O)CC[C@]3(C)C(=CCC4[C@@]5(C)CC[C@H](O[C@@H]6O[C@H](C(=O)O)[C@@H](O)[C@H](O[C@@H]7O[C@H](CO)[C@H](O)[C@H](O)[C@H]7O)[C@H]6O[C@@H]6O[C@H](CO)[C@@H](O)[C@H](O)[C@H]6O)C(C)(C)C5CC[C@]43C)[C@@H]2C1` (some centres not stated): the “activity change, negative = inhibition” value is -13% [at 10.7 µM].
For the molecule `O=C(O[C@H]1[C@H](Oc2ccc(O)cc2CO)O[C@H](CO)[C@@H](O)[C@@H]1O)c1ccccc1`, the “activity change, negative = inhibition” value was -1.4%.
With `CCOc1ncc(S(=O)(=O)N2CCN(CC)CC2)cc1-c1nc2c(CC)n(CCOC)nc2c(=O)[nH]1`, the result was inactive.
On to `CC1(C)C=Cc2c(ccc3c2N=C2C(C)(C)[C@@H]4C[C@]56CCCN5C(=O)[C@@]4(C[C@]23O)NC6=O)O1`, for which the “activity change, negative = inhibition” value was 10.8%.
